Experimental findings from PubChem BioAssay are described below.

The source made the active and inactive calls. Unless noted, no rule for the calls is given here.

The test system of assay [1] is Wnt5a (protein binding on small-molecule microarray). Put plainly: small molecules binding Wnt5a protein – biophysical, small-molecule microarray, 635/667 nm fluorescence, primary screen (AID 1142).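 Also: fluorescence read at 667 nm with signal to noise per printed feature.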 The conditions noted are these: 635 nm fluorescence, higher = more signal.
Assay [2] in a line: ATP-based viability of Huh7 replicon cells – cell-based, CellTiter-Glo luminescence, basal, 48 h, cytotoxicity control for HCV replication inhibitor project, primary screen (AID 1143).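 Also: Huh7 hepatoma cells carrying a hepatitis C replication reporter with no stimulus; test concentration not given here.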 The conditions noted are these: higher = more signal, called active from +8 up or from −8 down. Background: In antiviral work, replicon cells carry a viral genome segment that copies itself.
Assay [3] is described as follows: Pseudomonas biofilm growth suppression – PAO1 strain, BacTiter-Glo luminescence, LB-PBS, primary screen (AID 1144). The conditions noted are these: P. aeruginosa PAO1 biofilm, 12 h, higher = more signal.
Assay [4] is described as follows: basal CRE-LacZ reporter activity in PC12 – cell-based, unstimulated, primary screen (AID 1145). The conditions noted are these: no forskolin, luminescence, 4.5 h, higher = more signal, called active from +8 up or from −8 down.
Assay [5] can be described thus: forskolin-driven CRE-LacZ activity in PC12 – cell-based, CRE-LacZ reporter, forskolin-stimulated, primary screen (AID 1146).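 Also: PC12 cells with 6xCRE LacZ reporter stimulated by forskolin 10 µM; beta-galactosidase reporter signal reflecting CREB driven transcription.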 The conditions noted are these: luminescence, 4.5 h, higher = more signal, called active from +8 up or from −8 down.
In assay [6] the target is Streptavidin (Streptomyces avidinii) (UniProt P22629). Description: compounds binding control protein streptavidin – biophysical, small-molecule microarray, 635/667 nm fluorescence, artefact control for SMM compound annotation, primary screen (AID 1147).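 Also: signal reflects streptavidin binding to arrayed compounds as a control protein.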 Particulars: higher = more signal.
The nature of assay [7]: probe aInhba binding on compound microarray – biochemical, small-molecule microarray, 635/667 nm fluorescence, primary screen (AID 1148).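 Also: score merges 667nm spot fluorescence with signal-to-noise for antibody binding to printed compounds.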 The conditions noted are these: higher = more signal.
In assay [8] the target is Torsin-1A (Homo sapiens) (UniProt O14656). Description: TOR1A wild-type binding on microarray – cell lysate, small-molecule microarray, lysate, 635/667 nm, primary screen (AID 1149). The conditions noted are these: COS7 hTOR1A-WT lysate, 635 nm fluorescence, higher = more signal.
The target is the same in assay [9]. Description: torsin A mutant lysate binding on microarrays – cell lysate, small-molecule microarray, COS7 lysate, 635/667 nm fluorescence, primary screen (AID 1150).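 Also: score pools 667 nm emission and signal to noise measuring lysate protein binding.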 The conditions noted are these: COS7 hTOR1A mutant lysate, 635 nm fluorescence, higher = more signal.
Assay [10] concerns Sonic hedgehog protein (Shh). Put plainly: Sonic hedgehog microarray binding compounds – biochemical, small-molecule microarray, 635/667 nm fluorescence, primary screen (AID 1151).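 Also: Shh protein binding to compounds spotted on small-molecule microarray slides; score combines spot fluorescence intensity with signal-to-noise across triplicate slides.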 The conditions noted are these: 635 nm fluorescence, higher = more signal.
Assay [11] can be described thus: optical density shifts of acrAB sulA E. coli – strain DRC41, OD650, 48 h, E. coli filamentation inducer project, primary screen (AID 1152).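 Also: E. coli MC1000 strain DRC41 lacking acrAB efflux pump and sulA.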 The conditions noted are these: higher = more signal, called active from +8 up or from −8 down.
Assay [12] in a line: probe aLefty1 binding on compound microarray – biochemical, small-molecule microarray, 635/667 nm fluorescence, primary screen (AID 1153).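 Also: score merges spot fluorescence with signal-to-noise ratio from the scanned slide images.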 The conditions noted are these: higher = more signal.
Assay [13] is described as follows: plasmodial surface anion channel blockers, osmotic lysis – cell-based, P. falciparum Indochina, OD700, 1 h, primary screen (AID 1154). The conditions noted are these: P. falciparum Indochina infected RBC osmotic lysis, higher = more signal, called active from +8 up or from −8 down.
Assay [14] is described as follows: plasmodial surface anion channel blockers, osmotic lysis – cell-based, P. falciparum Indochina, OD700, 2 h, primary screen (AID 1155).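 Also: lysis reports solute entry through the parasite surface anion channel PSAC.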 The conditions noted are these: P. falciparum Indochina infected erythrocytes, higher = more signal, called active from +8 up or from −8 down.
The nature of assay [15]: changes in parasitized red cell lysis, either direction – P. falciparum Indochina, OD700, 3 h, PSAC antagonist project, primary screen (AID 1156). Particulars: P. falciparum-infected erythrocytes, osmotic lysis, higher = more signal, called active from +8 up or from −8 down.
A short description of assay [16]: plasmodial surface anion channel blockers, osmotic lysis – cell-based, P. falciparum Indochina, OD700, 18 h, primary screen (AID 1157). The conditions noted are these: P. falciparum Indochina infected erythrocytes, osmotic lysis OD700, 18 h; higher = more signal, called active from +8 up or from −8 down.
The nature of assay [17]: S6 kinase pathway phospho-S6 level changes – cell-based, A549, cytoblot, luminescence, serum-stimulated, primary screen (AID 1158).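 Also: serum-stimulated A549 lung adenocarcinoma cells; signal is phosphorylated S6 detected by cytoblot immunostaining with HRP secondary.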 The conditions noted are these: 5 h, higher = more signal.
The target in assay [18] is NADPH oxidase 2 (Homo sapiens) (UniProt P04839). Put plainly: compounds shifting NOX2 Amplex Red fluorescence – cell-based, HEK293-NOX2, PMA-stimulated, NOX inhibitor project, primary screen (AID 1159). Also: test concentration not given here. The conditions noted are these: 45 min, higher = more signal, called active from +8 up or from −8 down.
The target in assay [19] is NADPH oxidase 4 (Homo sapiens) (UniProt Q9NPH5). Description: compounds shifting NOX4 Amplex Red fluorescence – cell-based, HEK293-NOX4, tetracycline-induced, NOX inhibitor project, primary screen (AID 1160). The conditions noted are these: HEK293-NOX4, Amplex Red H2O2 fluorescence, 45 min; higher = more signal, called active from +8 up or from −8 down.
Assay [20] addresses NADPH oxidase 5 (Homo sapiens) (UniProt Q96PH1). Description: compounds shifting NOX5 Amplex Red fluorescence – cell-based, HEK293-NOX5, NOX inhibitor project, primary screen (AID 1161). The conditions noted are these: HEK293-NOX5, ionomycin, 45 min, higher = more signal.

NADPH oxidase 4 (Homo sapiens), sequence (Q9NPH5 whole entry, looked up): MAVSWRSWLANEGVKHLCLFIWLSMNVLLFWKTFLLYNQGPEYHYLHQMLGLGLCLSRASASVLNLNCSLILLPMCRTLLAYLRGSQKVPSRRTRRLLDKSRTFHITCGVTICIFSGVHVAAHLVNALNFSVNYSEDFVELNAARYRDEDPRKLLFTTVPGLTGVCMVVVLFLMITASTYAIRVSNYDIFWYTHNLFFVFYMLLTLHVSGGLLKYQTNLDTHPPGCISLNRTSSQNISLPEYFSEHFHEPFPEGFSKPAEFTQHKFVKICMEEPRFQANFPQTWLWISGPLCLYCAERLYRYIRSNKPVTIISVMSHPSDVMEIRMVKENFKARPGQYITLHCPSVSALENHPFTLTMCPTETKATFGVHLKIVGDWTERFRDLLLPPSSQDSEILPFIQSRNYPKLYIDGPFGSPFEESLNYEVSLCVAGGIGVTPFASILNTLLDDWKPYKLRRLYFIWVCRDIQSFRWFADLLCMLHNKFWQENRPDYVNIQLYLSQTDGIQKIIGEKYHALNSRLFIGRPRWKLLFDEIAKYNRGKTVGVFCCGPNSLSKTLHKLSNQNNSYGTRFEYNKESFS
Torsin-1A (Homo sapiens), sequence (O14656 whole entry, looked up): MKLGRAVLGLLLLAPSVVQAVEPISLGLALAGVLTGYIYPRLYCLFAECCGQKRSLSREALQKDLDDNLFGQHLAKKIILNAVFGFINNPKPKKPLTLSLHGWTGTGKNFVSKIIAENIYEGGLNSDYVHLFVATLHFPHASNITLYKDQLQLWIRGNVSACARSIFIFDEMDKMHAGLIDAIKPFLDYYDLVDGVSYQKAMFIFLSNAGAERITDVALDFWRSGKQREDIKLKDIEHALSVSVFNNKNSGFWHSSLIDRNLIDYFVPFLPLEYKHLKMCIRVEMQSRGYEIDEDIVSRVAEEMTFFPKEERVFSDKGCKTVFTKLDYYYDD
Streptavidin (Streptomyces avidinii), sequence (P22629 whole entry, looked up): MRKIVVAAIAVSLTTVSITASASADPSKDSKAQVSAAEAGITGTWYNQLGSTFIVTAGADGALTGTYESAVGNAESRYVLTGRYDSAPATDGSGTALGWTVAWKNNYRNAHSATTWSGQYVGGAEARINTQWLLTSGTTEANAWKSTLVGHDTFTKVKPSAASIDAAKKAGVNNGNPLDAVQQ
NADPH oxidase 5 (Homo sapiens), sequence (Q96PH1 whole entry, looked up): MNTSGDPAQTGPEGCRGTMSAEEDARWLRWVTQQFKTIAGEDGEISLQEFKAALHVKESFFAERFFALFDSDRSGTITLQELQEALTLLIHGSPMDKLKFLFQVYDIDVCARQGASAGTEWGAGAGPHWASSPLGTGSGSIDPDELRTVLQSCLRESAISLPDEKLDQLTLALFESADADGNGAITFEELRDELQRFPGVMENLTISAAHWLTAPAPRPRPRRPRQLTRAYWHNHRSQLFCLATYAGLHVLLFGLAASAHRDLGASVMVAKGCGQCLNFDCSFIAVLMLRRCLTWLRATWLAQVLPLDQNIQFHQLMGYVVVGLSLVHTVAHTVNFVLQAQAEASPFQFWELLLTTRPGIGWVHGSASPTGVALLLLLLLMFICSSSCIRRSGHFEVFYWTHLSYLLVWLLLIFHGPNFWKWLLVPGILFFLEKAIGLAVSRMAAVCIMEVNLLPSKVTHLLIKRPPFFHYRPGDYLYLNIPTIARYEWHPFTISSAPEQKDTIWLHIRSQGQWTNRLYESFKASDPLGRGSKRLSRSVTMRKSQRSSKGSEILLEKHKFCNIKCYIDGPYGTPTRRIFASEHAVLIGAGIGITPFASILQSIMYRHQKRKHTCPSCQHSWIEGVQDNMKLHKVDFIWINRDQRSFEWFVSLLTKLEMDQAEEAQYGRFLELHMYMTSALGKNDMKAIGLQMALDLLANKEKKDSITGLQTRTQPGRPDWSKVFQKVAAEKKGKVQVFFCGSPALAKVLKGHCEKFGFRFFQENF
NADPH oxidase 2 (Homo sapiens), sequence (P04839 whole entry, looked up): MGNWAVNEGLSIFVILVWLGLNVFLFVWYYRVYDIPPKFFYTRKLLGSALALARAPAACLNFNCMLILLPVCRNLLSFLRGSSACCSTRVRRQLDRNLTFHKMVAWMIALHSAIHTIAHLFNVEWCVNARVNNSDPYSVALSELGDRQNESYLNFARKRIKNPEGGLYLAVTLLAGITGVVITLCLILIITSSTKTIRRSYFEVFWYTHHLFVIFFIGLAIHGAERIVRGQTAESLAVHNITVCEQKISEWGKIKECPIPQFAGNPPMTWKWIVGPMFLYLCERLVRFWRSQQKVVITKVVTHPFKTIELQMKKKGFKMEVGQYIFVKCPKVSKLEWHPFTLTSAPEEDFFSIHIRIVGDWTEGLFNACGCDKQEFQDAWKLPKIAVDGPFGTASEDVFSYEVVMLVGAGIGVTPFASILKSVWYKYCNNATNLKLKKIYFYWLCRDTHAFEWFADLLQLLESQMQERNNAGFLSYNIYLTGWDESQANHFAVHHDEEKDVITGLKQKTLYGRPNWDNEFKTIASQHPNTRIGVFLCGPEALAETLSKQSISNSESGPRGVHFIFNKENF

With `COc1cc(C(O)C2C=CC3C(=O)NC(=O)C3N2Nc2ccc(Cl)cc2Cl)cc(OC)c1OC` (stereo not given), the composite z-score in [1] was 0.273; in assay [6], 1.59; in assay [7], 0.115; in the assay with Torsin-1A (Homo sapiens) [8], -0.69; with Torsin-1A (Homo sapiens) [9], 0.81; in assay [10] it was 0.245. The compound also came in with a composite z-score in assay [12] of 0.505. In addition, the z-score in assay [2] was 0.127 (inactive); in assay [3], -0.591 (inactive); in [4], 0.622 (inactive); in [5] it was 0.472 (inactive); in [11], -1.52 (inactive); in assay [13], 1.94 (inactive). The z-score was 1.49 (inactive) in [14]; 0.0681 (inactive) in assay [15]; 1.24 (inactive) in [16]; -0.778 in assay [17]; -0.885 (inactive) in [18]; -5.56 (inactive) in assay [19]. Also, in assay [20], the z-score is -3.11.
`CCCCCCCCCCC(O)C1C=CC2C(=O)NC(=O)C2N1Nc1ccccn1` (stereo not given): the composite z-score in assay [1] was -0.41; in assay [6], 0.606; in assay [7], -0.0087; with Torsin-1A (Homo sapiens) [8] it was -1.17; with Torsin-1A (Homo sapiens) [9], -0.213; in assay [10], -0.478. Further, the composite z-score in assay [12] amounted to 0.0312. Moreover, the z-score is -3.4 (inactive) in assay [2]; -1.27 (inactive) in [3]; 3.3 (inactive) in assay [4]; 0.383 (inactive) in assay [5]; -8.86 (active) in [11]; 19.9 (active) in assay [13]. Also, the z-score in [14] is 6.41 (inactive); in [15], -0.0795 (inactive); in assay [16], 2.71 (inactive); in assay [17] it was -1.18; in assay [18], -2.33 (inactive); in assay [19], -5.71 (inactive). Besides, the z-score in [20] is -0.309.
In the case of `COCCOC(=O)N1C(=O)[C@@]2(c3cc(C#CCNC(N)=O)ccc31)[C@H](C(N)=O)[C@H]1C(=O)O[C@H](c3ccccc3)[C@H](c3ccccc3)N1[C@@H]2c1ccc(OCCO)cc1`, the composite z-score came to 0.601 in [1]; 0.668 in assay [6]; 0.0219 in assay [7]; 0.532 with Torsin-1A (Homo sapiens) [8]; 1.26 with Torsin-1A (Homo sapiens) [9]; 1.63 in [10]. Besides, in assay [12], the composite z-score was -0.41. Also, the z-score in assay [2] is 0.166 (inactive); in assay [3], 0.404 (inactive); in [4] it was 0.631 (inactive); in assay [5] it was -0.0727 (inactive); in [11], -0.618 (inactive); in [13], 6.81 (inactive). For the same compound, the z-score in [14] is 1.02 (inactive); in [15], -0.0934 (inactive); in assay [16] it was 0.237 (inactive); in assay [17] it was -0.575; in assay [18], 1.8 (inactive); in [19], 1.04 (inactive). In addition, the z-score in assay [20] was 0.0625.
With `CN(C)CCCCCCNC(=O)[C@@H]1C[C@@H]2C(=O)NCC(=O)N2[C@@H]1c1ccc(O)cc1`, the composite z-score in assay [1] was 0.781; in assay [6] it was 0.28; in [7], -0.102; in the assay with Torsin-1A (Homo sapiens) [8] it was 0.97; with Torsin-1A (Homo sapiens) [9], 1.32; in assay [10], 1.93. In [12], this compound showed a composite z-score of 0.298. Moreover, the z-score in assay [2] is -0.981 (inactive); in [3], -0.162 (inactive); in assay [4], 0.147 (inactive); in [5], 0.625 (inactive); in assay [11] it was -0.407 (inactive); in assay [13], 0.755 (inactive). In addition, the z-score was -0.296 (inactive) in assay [14]; 0.794 (inactive) in [15]; -0.114 (inactive) in assay [16]; -0.341 in assay [17]; -0.289 (inactive) in assay [18]; 0.12 (inactive) in assay [19]. Also, the z-score in assay [20] came out at 0.524.
